Measured values taken from the supplement of paper PMC7156485.
Unmarked numbers belong to inactive results.

Each molecule was assayed on HCC1569 (assay: H1.0 immunofluorescence intensity relative to DMSO (% of DMSO); higher = stronger H1.0 induction, active = 140 or more). Conditions: concentration: 10 µM; 24 h.
In short: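 HCC1569 and TDF cells were seeded at 800 per well in 384-well plates in RPMI with 10% FBS and treated with compounds at 10 µM for 24 h at 37 °C, in triplicate. After fixation in 3.7% formaldehyde, cells were stained with a rabbit anti-H1.0 antibody, an AlexaFluor 647 secondary and DAPI, and six fields per well were imaged at ×10. H1.0 nuclear intensity or cell number is given as percent of the plate control, using the median of replicates, with HCC1569 values smoothed for positional effects.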
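Also: TDF is a line of transformed human dermal fibroblasts of mesenchymal origin.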

Structure (SMILES) | H1.0 immunofluorescence intensity
O=C(CCc1ccc(O)cc1)c1c(O)cc(O)cc1OC1OC(CO)C(O)C(O)C1O (stereo not drawn) [Phlorizine] | 97.1
CN(C)CCCN1c2ccccc2Sc2ccc(Cl)cc21.Cl [Chlorpromazine hydrochloride] | 144 (active)
CCCCCCCCCCCC=CCCCCC(=O)O [6(Z)-Octadecenoic acid] | 97.5
COc1nc(C)nc(Cl)c1NC1=NCCN1.Cl [Moxonidine hydrochloride] | 90.3
Cc1cc(N)c2ccccc2[n+]1CCCCCCCCCC[n+]1c(C)cc(N)c2ccccc21.[Cl-].[Cl-] [Dequalinium dichloride] | 123
O=C1CCC(N2C(=O)c3ccccc3C2=O)C(=O)N1 (racemic) | 99.3
O=C(CCl)c1c[nH]c2ccccc12 [2-chloro-1-(1H-indol-3-yl)ethanone] | 150 (active)
O=C(O)CCCC=CCC1C(O)CC(F)C1C=CC(O)C1Cc2ccccc2C1 (stereo not drawn) | 97.3
CC(C)(C)NCC(O)c1cc(O)cc(O)c1.CC(C)(C)NCC(O)c1cc(O)cc(O)c1.O=S(=O)(O)O (stereo not drawn) [Terbutaline hemisulfate] | 97
O=C1NC(=O)C(=Cc2ccc(-c3ccc(F)cc3O)o2)S1 | 97.7
CCCCCCCCCCCCCCCCOCC(CO)OC(C)=O (stereo not drawn) [1-Hexadecyl-2-O-acetyl-glycerol] | 86.3
Br.CN1CCc2cc(O)c(O)cc2C1Cc1ccc(O)c(O)c1.O.O.O (stereo not drawn) | 89.2
COc1cc(C(=O)OC2CC3CCC2(C)C3(C)C)ccc1O (stereo not drawn) [Tschimganine] | 88.3
Br.Oc1ccc(C2CNCCc3c2cc(O)c(O)c3Cl)cc1 (stereo not drawn) [Fenoldopam bromide] | 99.2
N=c1ccn2c(n1)OC1C(O)C(CO)OC12 (stereo not drawn) [Cyclocytidine] | 101
Cc1cc2c(OCC(CNC(C)(C)C)OC(=O)c3ccccc3)cccc2[nH]1 (stereo not drawn) [Bopindolol] | 103
CC(C)Cn1cnc2c(N)nc3ccccc3c21 [Imiquimod] | 108

Structure (SMILES) | H1.0 immunofluorescence intensity
CC1OC(n2cc(F)c(=O)[nH]c2=O)C(O)C1O (stereo not drawn) [Doxifluridine] | 101
Cl.NCC1OC(C23CC4CC(CC(C4)C2)C3)Cc2c1ccc(O)c2O (stereo not drawn) | 129
CCC12CCCN3CCc4c(n(c5ccccc45)C(=O)C1)C32 (single isomer, unassigned; (-)) [(-)-Eburnamonine] | 113
CCCCCC=CCC=CCC=CCC=CCCCC(=O)OC(COCCCCCCCCCCCCCCCC)COP(=O)([O-])OCC[N+](C)(C)C (stereo not drawn) [Arachidonyl-PAF] | 93.4
Cc1coc2c1C(=O)C(=O)c1c-2ccc2c1CCCC2(C)C [Tanshinone IIA] | 114
CC1(NCC(O)COc2cccc3[nH]ccc23)CCC(C(C)(C)NC(=O)CBr)CC1 (stereo not drawn) [Pindobind-5HT1A] | 178 (active)
CC[N+](C)(C)c1cccc(O)c1.[Cl-] [Edrophonium chloride] | 95.7
CCCNCC(O)COc1ccccc1C(=O)CCc1ccccc1 (stereo not drawn) [Propafenone] | 103
C[N+](C)(C)CCOC(=O)CCC(=O)OCC[N+](C)(C)C.[Cl-].[Cl-] [Succinylcholine chloride] | 84.7
CC(N=C(NC#N)Nc1ccncc1)C(C)(C)C (stereo not drawn) [Pinacidil] | 101
N[C@@H](COP(=O)(O)O)C(=O)O [O-Phospho-L-serine] | 96.7
CSc1ccc(C(=O)c2[nH]c(=O)[nH]c2C)cc1 [Enoximone] | 105
O=C(c1ccc(C(=O)N2CCC(N3CCCC3)CC2)c(Nc2ccccc2)c1)N1CCC(N2CCCC2)CC1 | 102
CN=C(NC#N)Nc1ccc(C2=NNC(=O)CC2C)cc1 (stereo not drawn) [Siguazodan] | 115
O=c1[nH]c(=O)n(C2CC(O)C(CO)O2)cc1Br (stereo not drawn) [5-Bromo-2'-deoxyuridine] | 105
COc1cc2ncc(-c3ccccc3)nc2cc1OC [Tyrphostin AG 1296] | 111
